# Measurements as given in PubChem BioAssay AID1159580 (chemical genetic matrix, 2015).
# “And” between values parts separate entries of the source, which are not always exact repeats. Identical values can stand only once. Screen size: about 5,500 compounds; about 2,000 (36%) were called active. Another 18% or so got no clear call; they are omitted. Cut-off read from the data, not from the text of the source: active = normalized growth mostly below about 0.91 (no sharp cut-off); inconclusive = no clear call, values can overlap the other calls; inactive = mostly above about 0.92. This is one part of the list.
# Experiment: chemical genetic growth profiling, strain panel (AID 1159580);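 note: tested at 20 µM; growth read once vehicle control cultures reached saturation at 30 °C; 1 = growth at the plate median or of vehicle wells; lower values mean less growth of the strain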
# Details: growth OD
# [1] = S. cerevisiae deletion strains, locus YBR229C, strain ROT2, stronger effect = lower value
# [2] = S. cerevisiae deletion strains, locus YCL061C, strain MRC1, stronger effect = lower value
# [3] = S. cerevisiae deletion strains, locus YDL101C, strain DUN1, stronger effect = lower value
# [4] = S. cerevisiae deletion strains, locus YDL134C, strain PPH21, stronger effect = lower value
# [5] = S. cerevisiae deletion strains, locus YDR150W, strain NUM1, stronger effect = lower value
# [6] = S. cerevisiae deletion strains, locus YEL061C, strain CIN8, stronger effect = lower value
# [7] = S. cerevisiae deletion strains, locus YGR078C, strain PAC10, stronger effect = lower value
# [8] = S. cerevisiae deletion strains, locus YHR030C, strain SLT2, stronger effect = lower value
# [9] = S. cerevisiae deletion strains, locus YHR087W, strain rtc3, stronger effect = lower value
# [10] = S. cerevisiae deletion strains, locus YJR043C, strain POL32, stronger effect = lower value
# [11] = S. cerevisiae deletion strains, locus YJR075W, strain HOC1, stronger effect = lower value
# [12] = S. cerevisiae deletion strains, locus YLR039C, strain RIC1, stronger effect = lower value
# [13] = S. cerevisiae deletion strains, locus YLR058C, strain SHM2 (second series), stronger effect = lower value
# [14] = S. cerevisiae deletion strains, locus YLR085C, strain ARP6, stronger effect = lower value
# [15] = S. cerevisiae deletion strains, locus YLR262C, strain YPT6, stronger effect = lower value
# [16] = S. cerevisiae deletion strains, locus YML094W, strain GIM5, stronger effect = lower value
# [17] = S. cerevisiae deletion strains, locus YMR219W, strain ESC1, stronger effect = lower value
# [18] = S. cerevisiae deletion strains, locus YMR263W, strain SAP30, stronger effect = lower value
# [19] = S. cerevisiae deletion strains, locus YMR307W, strain GAS1, stronger effect = lower value
# [20] = S. cerevisiae deletion strains, locus YNL153C, strain GIM3, stronger effect = lower value
# [21] = S. cerevisiae deletion strains, locus YNL298W, strain CLA4 (second series), stronger effect = lower value
# [22] = S. cerevisiae deletion strains, locus YNL322C, strain KRE1, stronger effect = lower value
# [23] = S. cerevisiae deletion strains, locus YNR030W, strain Alg12, stronger effect = lower value
# [24] = S. cerevisiae deletion strains, locus YPL055C, strain LGE1, stronger effect = lower value
# [25] = S. cerevisiae deletion strains, locus YPL241C, strain CIN2, stronger effect = lower value
# [26] = S. cerevisiae deletion strains, locus YPR135W, strain CTF4, stronger effect = lower value
compound,measurement,setting,value
COc1ccc(-c2c(C(=O)O)sc(SC)c2C#N)cc1,normalized growth,"S. cerevisiae deletion strains, locus YAL013W, strain DEP1, stronger effect = lower value",0.996 (inactive)
same,normalized growth,[1],0.998 (inactive)
same,normalized growth,[2],0.989 (inactive)
same,normalized growth,[3],1.01 (inactive)
same,normalized growth,[4],1.01 (inactive)
same,normalized growth,[5],1.07 (inactive)
same,normalized growth,[6],1.01 (inactive)
same,normalized growth,[7],1.01 (inactive)
same,normalized growth,"S. cerevisiae deletion strains, locus YGR229C, strain SMI1, stronger effect = lower value",1 (inactive)
same,normalized growth,[8],1.01 (inactive)
same,normalized growth,[9],0.997 (inactive)
same,normalized growth,[10],0.981 (inactive)
same,normalized growth,[11],1.01 (inactive)
same,normalized growth,"S. cerevisiae deletion strains, locus YKL190W, strain CNB1, stronger effect = lower value",1.01 (inactive)
same,normalized growth,[12],1.03 (inactive)
same,normalized growth,[13],0.994 (inactive)
same,normalized growth,[14],1.05 (inactive)
same,normalized growth,[15],1.04 (inactive)
same,normalized growth,[16],1.02 (inactive)
same,normalized growth,[17],1 (inactive)
same,normalized growth,[18],1.04 (inactive)
same,normalized growth,[19],1.06 (inactive)
same,normalized growth,[20],0.992 (inactive)
same,normalized growth,[21],1 (inactive)
same,normalized growth,[22],1 (inactive)
same,normalized growth,[23],1.01 (inactive)
same,normalized growth,[24],1.1 (inactive)
same,normalized growth,[25],1.01 (inactive)
same,normalized growth,[26],0.964 (inactive)
CSc1sc(-c2ccn[nH]2)c(-c2ccccc2)c1C#N,normalized growth,"S. cerevisiae deletion strains, locus YAR019C, strain CDC15, stronger effect = lower value",0.982 (inactive)
same,normalized growth,"S. cerevisiae deletion strains, locus YBL105C, strain PKC1, stronger effect = lower value",0.981 (inactive)
same,normalized growth,"S. cerevisiae deletion strains, locus YBR135W, strain CKS1, stronger effect = lower value",0.975 (inactive)
same,normalized growth,"S. cerevisiae deletion strains, locus YBR136W, strain MEC1, stronger effect = lower value",0.975 (inactive)
same,normalized growth,"S. cerevisiae deletion strains, locus YBR160W, strain CDC28, stronger effect = lower value",0.992 (inactive)
same,normalized growth,[1],0.941 (inactive)
same,normalized growth,[2],0.981 (inactive)
same,normalized growth,"S. cerevisiae deletion strains, locus YDL017W, strain CDC7, stronger effect = lower value",0.994 (inactive)
same,normalized growth,"S. cerevisiae deletion strains, locus YDL028C, strain MPS1, stronger effect = lower value",0.983 (inactive)
same,normalized growth,[3],0.968 (inactive) and 0.962 (inactive)
same,normalized growth,"S. cerevisiae deletion strains, locus YDL108W, strain KIN28, stronger effect = lower value",0.977 (inactive)
same,normalized growth,"S. cerevisiae deletion strains, locus YDL132W, strain cdc53, stronger effect = lower value",0.972 (inactive)
same,normalized growth,[4],0.732 (active)
same,normalized growth,"S. cerevisiae deletion strains, locus YDL214C, strain PRR2, stronger effect = lower value",0.997 (inactive)
same,normalized growth,"S. cerevisiae deletion strains, locus YDR052C, strain DBF4, stronger effect = lower value",0.989 (inactive)
same,normalized growth,"S. cerevisiae deletion strains, locus YDR054C, strain cdc34, stronger effect = lower value",0.988 (inactive)
same,normalized growth,[5],0.974 (inactive)
same,normalized growth,"S. cerevisiae deletion strains, locus YDR226W, strain ADK1, stronger effect = lower value",0.976 (inactive)
same,normalized growth,"S. cerevisiae deletion strains, locus YDR477W, strain SNF1, stronger effect = lower value",0.984 (inactive)
same,normalized growth,[6],0.827 (active)
same,normalized growth,"S. cerevisiae deletion strains, locus YER123W, strain YCK3, stronger effect = lower value",0.976 (inactive)
same,normalized growth,"S. cerevisiae deletion strains, locus YER133W, strain GLC7, stronger effect = lower value",0.987 (inactive)
same,normalized growth,"S. cerevisiae deletion strains, locus YFL009W, strain cdc4, stronger effect = lower value",0.97 (inactive)
same,normalized growth,"S. cerevisiae deletion strains, locus YFL029C, strain CAK1, stronger effect = lower value",0.975 (inactive)
same,normalized growth,"S. cerevisiae deletion strains, locus YFR003C, strain YPI1, stronger effect = lower value",0.976 (inactive)
same,normalized growth,"S. cerevisiae deletion strains, locus YFR019W, strain FAB1, stronger effect = lower value",0.973 (inactive)
same,normalized growth,"S. cerevisiae deletion strains, locus YFR028C, strain CDC14, stronger effect = lower value",0.974 (inactive)
same,normalized growth,"S. cerevisiae deletion strains, locus YGR040W, strain KSS1, stronger effect = lower value",0.998 (inactive)
same,normalized growth,"S. cerevisiae deletion strains, locus YGR052W, strain FMP48, stronger effect = lower value",0.998 (inactive)
same,normalized growth,[7],0.941 (inactive)
same,normalized growth,"S. cerevisiae deletion strains, locus YGR092W, strain DBF2, stronger effect = lower value",1 (inactive)
same,normalized growth,[8],0.599 (active) and 1.06 (inactive)
same,normalized growth,"S. cerevisiae deletion strains, locus YHR079C, strain IRE1, stronger effect = lower value",1.09 (inactive)
same,normalized growth,"S. cerevisiae deletion strains, locus YHR082C, strain KSP1, stronger effect = lower value",1.03 (inactive)
same,normalized growth,[9],0.914 (inactive)
same,normalized growth,"S. cerevisiae deletion strains, locus YHR205W, strain SCH9, stronger effect = lower value",0.997 (inactive)
same,normalized growth,"S. cerevisiae deletion strains, locus YIL147C, strain SLN1, stronger effect = lower value",0.979 (inactive)
same,normalized growth,"S. cerevisiae deletion strains, locus YJL095W, strain BCK1, stronger effect = lower value",0.974 (inactive)
same,normalized growth,"S. cerevisiae deletion strains, locus YJL128C, strain PBS2, stronger effect = lower value",0.957 (inactive)
same,normalized growth,"S. cerevisiae deletion strains, locus YJL157C, strain FAR1, stronger effect = lower value",0.986 (inactive)
same,normalized growth,"S. cerevisiae deletion strains, locus YJR016C, strain ILV3, stronger effect = lower value",0.978 (inactive)
same,normalized growth,[10],0.969 (inactive)
same,normalized growth,"S. cerevisiae deletion strains, locus YJR066W, strain TOR1 (second series), stronger effect = lower value",0.92 (inactive)
same,normalized growth,"S. cerevisiae deletion strains, locus YJR066W, strain TOR1, stronger effect = lower value",1.04 (inactive)
same,normalized growth,[11],0.944 (inactive)
same,normalized growth,"S. cerevisiae deletion strains, locus YKL048C, strain ELM1, stronger effect = lower value",0.984 (inactive)
same,normalized growth,"S. cerevisiae deletion strains, locus YKL067W, strain YNK1, stronger effect = lower value",0.992 (inactive)
same,normalized growth,"S. cerevisiae deletion strains, locus YKL101W, strain HSL1, stronger effect = lower value",0.976 (inactive)
same,normalized growth,"S. cerevisiae deletion strains, locus YKL193C, strain SDS22, stronger effect = lower value",0.983 (inactive)
same,normalized growth,"S. cerevisiae deletion strains, locus YKL203C, strain TOR2, stronger effect = lower value",1.04 (inactive)
same,normalized growth,[12],0.846 (inactive)
same,normalized growth,[13],0.975 (inactive)
same,normalized growth,[14],0.437 (active)
same,normalized growth,"S. cerevisiae deletion strains, locus YLR113W, strain HOG1, stronger effect = lower value",0.861 (active)
same,normalized growth,"S. cerevisiae deletion strains, locus YLR133W, strain CKI1, stronger effect = lower value",0.968 (inactive)
same,normalized growth,[15],0.991 (inactive)
same,normalized growth,"S. cerevisiae deletion strains, locus YLR403W, strain SFP1, stronger effect = lower value",0.982 (inactive)
same,normalized growth,"S. cerevisiae deletion strains, locus YML070W, strain DAK1, stronger effect = lower value",0.984 (inactive)
same,normalized growth,[16],0.789 (active)
same,normalized growth,"S. cerevisiae deletion strains, locus YMR001C, strain CDC5, stronger effect = lower value",0.993 (inactive)
same,normalized growth,"S. cerevisiae deletion strains, locus YMR205C, strain PFK2 (second series), stronger effect = lower value",0.97 (inactive)
same,normalized growth,[17],0.955 (inactive)
same,normalized growth,[18],0.939 (inactive)
same,normalized growth,"S. cerevisiae deletion strains, locus YMR277W, strain FCP1, stronger effect = lower value",0.984 (inactive)
same,normalized growth,[19],0.508 (active)
same,normalized growth,"S. cerevisiae deletion strains, locus YNL006W, strain LST8, stronger effect = lower value",1 (inactive)
same,normalized growth,"S. cerevisiae deletion strains, locus YNL020C, strain ARK1, stronger effect = lower value",0.996 (inactive)
same,normalized growth,[20],0.979 (inactive)
same,normalized growth,"S. cerevisiae deletion strains, locus YNL161W, strain CBK1, stronger effect = lower value",0.991 (inactive)
same,normalized growth,"S. cerevisiae deletion strains, locus YNL183C, strain NPR1, stronger effect = lower value",1 (inactive)
same,normalized growth,"S. cerevisiae deletion strains, locus YNL207W, strain RIO2, stronger effect = lower value",0.96 (inactive)
same,normalized growth,"S. cerevisiae deletion strains, locus YNL222W, strain SSU72, stronger effect = lower value",0.977 (inactive)
same,normalized growth,[21],0.735 (active)
same,normalized growth,"S. cerevisiae deletion strains, locus YNL307C, strain MCK1 (second series), stronger effect = lower value",1.01 (inactive)
same,normalized growth,[22],0.965 (inactive)
same,normalized growth,[23],0.753 (active)
same,normalized growth,"S. cerevisiae deletion strains, locus YOL078W, strain AVO1, stronger effect = lower value",0.981 (inactive)
same,normalized growth,"S. cerevisiae deletion strains, locus YOL136C, strain PFK27, stronger effect = lower value",0.956 (inactive)
same,normalized growth,"S. cerevisiae deletion strains, locus YOR061W, strain CKA2, stronger effect = lower value",0.986 (inactive)
same,normalized growth,"S. cerevisiae deletion strains, locus YOR119C, strain RIO1, stronger effect = lower value",1.02 (inactive)
same,normalized growth,"S. cerevisiae deletion strains, locus YOR231W, strain MKK1, stronger effect = lower value",0.965 (inactive)
same,normalized growth,"S. cerevisiae deletion strains, locus YOR329C, strain SCD5, stronger effect = lower value",0.995 (inactive)
same,normalized growth,"S. cerevisiae deletion strains, locus YPL031C, strain PHO85, stronger effect = lower value",0.989 (inactive)
same,normalized growth,[24],0.875 (inactive)
same,normalized growth,"S. cerevisiae deletion strains, locus YPL153C, strain RAD53, stronger effect = lower value",0.971 (inactive)
same,normalized growth,"S. cerevisiae deletion strains, locus YPL204W, strain HRR25, stronger effect = lower value",0.958 (inactive)
same,normalized growth,"S. cerevisiae deletion strains, locus YPL209C, strain IPL1, stronger effect = lower value",0.978 (inactive)
same,normalized growth,[25],0.758 (active)
same,normalized growth,"S. cerevisiae deletion strains, locus YPL256C, strain CLN2, stronger effect = lower value",1.04 (inactive)
same,normalized growth,"S. cerevisiae deletion strains, locus YPR025C, strain CCL1, stronger effect = lower value",0.989 (inactive)
same,normalized growth,"S. cerevisiae deletion strains, locus YPR106W, strain ISR1, stronger effect = lower value",0.986 (inactive)
same,normalized growth,"S. cerevisiae deletion strains, locus YPR111W, strain DBF20, stronger effect = lower value",0.954 (inactive)
same,normalized growth,[26],0.69 (inactive)
same,normalized growth,"S. cerevisiae deletion strains, strain NNK1, stronger effect = lower value",0.966 (inactive)
same,normalized growth,"S. cerevisiae deletion strains, strain TSCII, stronger effect = lower value",0.984 (inactive)
same,normalized growth,"S. cerevisiae strains, strain wild type, stronger effect = lower value",0.911 (active)
